# Screen size: about 310,000 compounds; about 14,000 (4.5%) showed an effect of 50% or more. The effect is printed as a negative number. This is one part of a sample in which strong results are shown more often than they occur.
# Molecular target: human ether-à-go-go-related gene (hERG) potassium channel (human, UniProt Q12809)
# Assay: primary screen, population patch clamp on CHO cells stably expressing hERG; higher = less effect of the substance
# 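Note: peak tail current of the secondary pulse compared with the same well before compound.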
# human ether-à-go-go-related gene (hERG) potassium channel, sequence (Q12809 whole entry, looked up): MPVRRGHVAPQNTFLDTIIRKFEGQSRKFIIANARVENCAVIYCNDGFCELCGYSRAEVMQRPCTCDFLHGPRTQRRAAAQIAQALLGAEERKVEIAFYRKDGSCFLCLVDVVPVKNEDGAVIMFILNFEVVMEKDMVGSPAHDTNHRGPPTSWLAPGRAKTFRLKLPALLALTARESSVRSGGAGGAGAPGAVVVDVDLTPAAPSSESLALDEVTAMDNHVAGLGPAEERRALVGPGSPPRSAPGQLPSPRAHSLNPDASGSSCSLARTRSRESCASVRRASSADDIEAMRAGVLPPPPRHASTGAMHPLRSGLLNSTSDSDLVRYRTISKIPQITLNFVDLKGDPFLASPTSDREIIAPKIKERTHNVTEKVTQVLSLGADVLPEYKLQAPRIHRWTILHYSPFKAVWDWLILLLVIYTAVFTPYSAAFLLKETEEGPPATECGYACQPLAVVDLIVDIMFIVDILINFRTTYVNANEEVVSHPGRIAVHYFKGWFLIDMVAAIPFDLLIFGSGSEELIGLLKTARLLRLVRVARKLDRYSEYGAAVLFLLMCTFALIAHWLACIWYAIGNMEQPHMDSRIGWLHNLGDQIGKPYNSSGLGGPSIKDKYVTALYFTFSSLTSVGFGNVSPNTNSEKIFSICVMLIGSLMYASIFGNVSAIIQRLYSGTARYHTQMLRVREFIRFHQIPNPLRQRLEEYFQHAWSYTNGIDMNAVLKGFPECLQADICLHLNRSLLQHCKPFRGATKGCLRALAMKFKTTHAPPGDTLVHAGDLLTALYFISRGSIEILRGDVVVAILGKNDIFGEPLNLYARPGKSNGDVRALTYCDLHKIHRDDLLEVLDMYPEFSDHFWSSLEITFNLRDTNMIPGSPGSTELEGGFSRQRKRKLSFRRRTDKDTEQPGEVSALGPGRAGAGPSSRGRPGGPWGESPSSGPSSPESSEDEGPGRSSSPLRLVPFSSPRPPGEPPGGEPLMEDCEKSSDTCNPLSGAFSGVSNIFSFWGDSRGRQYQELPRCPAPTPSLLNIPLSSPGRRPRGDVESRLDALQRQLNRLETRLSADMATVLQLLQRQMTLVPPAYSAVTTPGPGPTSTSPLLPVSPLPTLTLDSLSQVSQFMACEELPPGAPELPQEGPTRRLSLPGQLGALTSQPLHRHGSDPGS
row,Compound,"hERG current change (%, negative = inhibition) at 10uM [%]"
1,COc1ccc(-c2csc(NC(=O)CSc3nc(C)nc4sc(C(=O)O)c(C)c34)n2)cc1,11.9
2,Cc1ccc(C2CC(=O)C(C=NCCN3CCN(C(=S)Nc4ccccc4)CC3)=C(O)C2)cc1 (stereo not shown),-26.4
3,Cc1ccc(NC(=O)COC(=O)CCc2c[nH]c3ccccc23)c(C)c1,9.87
4,CCOC(=O)C1(CCc2ccccc2)CCN(Cc2csc(C(C)=O)c2)CC1,-74.8
5,O=C1CC2(CCN(C(=O)C3CC(=O)N(c4ccccc4)C3)CC2)Oc2ccccc21 (stereo not shown),-77.4
6,COC(=O)c1cccc(C23CC4(C2)[C@H](CN(Cc2cccnc2)[C@@H]4c2ccccc2)C3c2ccccc2)c1 (stereo partly shown),8.51
7,CCN(CC)C(=S)SCC(=O)Nc1cccc(C(F)(F)F)c1,-10
8,OCC1(Cc2ccc(Cl)cc2)CCN(Cc2ccc(F)c(F)c2)CC1,-68.6
9,CCOC(=O)N1CCC(NC(=O)c2cn(-c3ccc(OC)cc3)c(=O)c3ccccc23)CC1,-6.75
10,CCN(C(=O)COC(=O)c1ccccc1NCCO)C1CCS(=O)(=O)C1 (stereo not shown),-5.97
11,O=C(CSc1nc2c(c(=O)n1-c1ccc(Cl)cc1)SCC2)N1CCCC1,-17.4
12,COc1ccc(C(=O)C2CCN(C(=O)c3ccc(C)cc3)CC2)cc1,-66.3
13,O=C(N/N=C(\c1ccccc1)c1cccnc1)c1cc(O)ccc1O,16.4
14,O=C(NCC1CC1)c1ccccc1Cl,11.6
15,O=C(Nc1ccon1)C(Sc1ccccc1)c1ccccc1 (stereo not shown),-8.32
16,O=C(CNC(=O)c1sc2ccccc2c1Cl)OCc1ccccc1,3.28
17,O=C(Nc1nc(-c2ccccc2)cs1)c1ccc2c(=O)n3c(nc2c1)CCCCC3,-23.8
18,O=C(NCCc1nnc2ccc(NCc3ccccc3Cl)nn12)c1ccccc1,10.4
19,COc1ccc(N2CCN(CC(=O)Nc3ccc(C)cc3)CC2)cc1,-18.7
20,CC(C)C(=O)NC(c1ccco1)c1c(O)ccc2ccccc12 (stereo not shown),14.1
21,CCN(CC)c1ccc(CNc2nc3ccccc3n2CCN2CCOCC2)cc1,-79.5
22,COC(=O)C1=C(C)N(Cc2ccccc2)C(=NCc2ccc(OC)cc2)N[C@H]1c1cccc(F)c1,6.76

row,Compound,"hERG current change (%, negative = inhibition) at 10uM [%]"
1,Cc1ccc(C2CC(c3cccc(NS(C)(=O)=O)c3)=NN2S(C)(=O)=O)cc1 (stereo not shown),-69.3
2,CC(COc1ccccc1)N1CCC(CO)(CCc2ccccc2)CC1 (stereo not shown),-80.3
3,COCCN(CC1CCCN(C2Cc3ccccc3C2)C1)C(=O)CCC(F)(F)F (stereo not shown),-55.4
4,Cc1ccc2nc(-c3ccccc3)c(CN3CCN(c4ccccc4F)CC3)n2c1,1.85
5,CCN(CC)CCCNc1nc2ccccc2c2nc(-c3ccncc3)nn12,-56.6
6,Cc1ccc(-c2noc(CCCN3C(=O)c4ccccc4C3=O)n2)cc1,9.03
7,CSCCC(NC(=O)c1ccc(Cl)cc1Cl)C(=O)OC(C)C(=O)NCc1ccco1 (stereo not shown),-51.8
8,Cc1nc2cc(C(F)(F)F)ccc2n1C1CCN(CC(=O)N2CCCC2)CC1,-13.1
9,COc1ccc(OCC(O)CNC(=O)Nc2cc(C)cc(C)c2)cc1 (stereo not shown),0.613
10,CC1CCN(C(=S)Nc2cccc(S(=O)(=O)N(C)C)c2)CC1,11.1
11,Cc1ccc(C)n1CCN1CCN(C(=O)CC#N)CC1,16.3
12,CCOc1ccc(-c2nc(C#N)c(N3CCN(CC)CC3)o2)cc1,-47.3
13,CCC(C)(C)NC(=O)C(c1cccc(OC)c1OC)N(CCC(C)C)C(=O)CCC(=O)Nc1cc(C)on1 (stereo not shown),11.6
14,O=C(COc1ccccc1Br)N1CCN(C(=O)c2ccco2)CC1,-31.3
15,COCC1CCCCN1Cc1cn[nH]c1-c1ccc(OC)cc1OC (stereo not shown),-25.5
16,CCCn1c(=O)c(Cc2ccccc2)c(O)c2ccccc21,1.06
17,Cc1ccc(Nc2nnc(SCC(=O)Nc3ccccc3[N+](=O)[O-])s2)cc1,7.88
18,FC(F)(F)c1nc(-c2ccncc2)ncc1-c1nnnn1-c1ccccc1,-0.18
19,CCOC(=O)c1nn(-c2ccc(C)cc2)cc1C(=O)c1ccccc1,-9.04
20,CC(C)[C@H](NC(=O)c1ccco1)C(=O)N(C)Cc1c(F)cccc1Cl,-32.3
21,CCCCn1c(NCc2cccs2)nc2ccccc21,-55.9
22,O=C(O)CCC(=O)Nc1ccc(F)cc1,12.7

row,Compound,"hERG current change (%, negative = inhibition) at 10uM [%]"
1,COc1cccc2c1c(NC(=O)Nc1ccc(F)cc1F)nn2C,15.3
2,Cc1c(C(=O)OCC(=O)N(C)c2ccccc2)oc2ccccc12,3.17
3,N#Cc1ccsc1NC(=O)C1CCN(S(=O)(=O)c2cccs2)CC1,-20.2
4,CCOc1ccccc1CN1CCN(CC2CC2)CC1CCO (stereo not shown),-2.67
5,CCCCS(=O)CC(CS(=O)CCCC)OC(=O)c1ccc(C)cc1 (stereo not shown),-49.2
6,Cc1ccccc1C(=O)Nc1ccnn1C1CCN(Cc2cnn(C)c2)CC1,-26.5
7,O=C(COC(=O)C1(c2ccccc2F)CCCC1)Nc1ncc(C(F)(F)F)cc1Cl,-10.1
8,O=C(Nc1ccc(C(=O)N2CCN(c3ccccc3F)CC2)cc1)C1=CSCCO1,-50.3
9,Cc1ccc(/C=C/C(=O)NCc2ccccn2)o1,-26.4
10,COc1cc(-c2noc(C)c2C#Cc2ccccn2)cc(OC)c1OC,-29
11,COc1ccccc1N1CCN(C(=O)c2cc(C)oc2C)CC1,21
12,CN(C)c1ccc(/C=N/n2c(C3CCCCC3)n[nH]c2=S)cc1,20
13,CCN1CCN(CCCNC(=O)c2ccc(NC(=O)C3=CSCCO3)cc2)CC1,19.9
14,CCOC(=O)C1C(=O)NC(C)C1c1ccccc1 (stereo not shown),-4.44
15,CCOC(=O)C1(Cc2ccccc2)CCN(Cc2csc(C(C)=O)c2)CC1,-24.2
16,Cc1ccc(C(=O)NCCNc2ccc(Cl)cc2[N+](=O)[O-])o1,-60
17,COc1ccc2oc(C(=O)OCC(=O)N3CCC(C)CC3)c(C)c2c1,-0.112
18,CN(CC(O)COc1ccc(OCC(O)CN(C)C2CCCCC2)cc1)C1CCCCC1 (stereo not shown),8.06
19,Cc1ccccc1CN1CCN(CC2CC2)CC1CCO (stereo not shown),-4.79
20,CCNC(=O)CSc1nc(-c2ccccc2)cs1,-4.81
21,O=C(c1cc([N+](=O)[O-])ccc1Cl)N1CCN(Cc2ccccc2)CC1,4.75
22,COc1ccc(-c2nc(SC)n(C(=O)c3ccco3)n2)cc1,13.7

row,Compound,"hERG current change (%, negative = inhibition) at 10uM [%]"
1,CCCOc1ccc(C(=O)OCCN(CC)CC)cc1N.Cl,-51.9
2,CCCC(c1nnnn1CCOC)N1CCN(c2nc3ccccc3s2)CC1 (stereo not shown),-66.2
3,C=CCn1c(SCC(=O)Nc2cc(C)on2)nc2sc(CC)cc2c1=O,1.3
4,Cc1ccc(OCCC(=O)OCC(=O)Nc2cc(S(=O)(=O)N(C)C)ccc2C)cc1,-26.6
5,Fc1ccccc1COc1ccc(/C=N/n2cnnc2)cc1,-12.2
6,c1ccc(OCc2noc(CN3CC[C@@H]4CCCC[C@H]4C3)n2)cc1,0.704
7,O=C(NC1CCCC1)C(NS(=O)(=O)c1cccc2nsnc12)c1ccccc1 (stereo not shown),-10.5
8,O=C(c1ccccc1)N1CCN(c2ncccn2)CC1,17.6
9,Nc1c2c(nc3ccccc13)CSCC2,-57.3
10,CC(C)Cn1cnc2sc3c(c2c1=N)CCCC3,-25.2
11,Cc1ccc(SCCOCCN2CCc3ccccc3C2)cc1,-60.5
12,COc1ccc(S(N)(=O)=O)cc1C(=O)NCCCN1CCN(c2ccccc2OC)CC1.CS(=O)(=O)O,2.27
13,COc1ccc(NC(=O)Cn2c(C)cc(=O)c3ccccc32)cc1,-7.76
14,C=CCNC(=O)c1ccc(N(Cc2ccc(Cl)cc2)S(C)(=O)=O)cc1,-33.5
15,NC(=O)CC(NC(=O)c1ccc(Br)cc1)c1ccc(N2CCN(c3ccc(F)cc3)CC2)c([N+](=O)[O-])c1 (stereo not shown),6.16
16,Cc1ccc(-c2cnn(-c3cccc(C(F)(F)F)c3)c2N)cc1,-3.62
17,FC(F)(F)c1cccc(N2CCN(Cc3cccnc3)CC2)c1,-8.03
18,c1ccc(-c2nc(NCCCN3CCOCC3)c3ccccc3n2)cc1,-34.6
19,CCc1ccc(CN2CCC(n3nccc3NC(=O)C3CCCC3)CC2)cc1,-76.3
20,Nc1cc(-c2ccccc2)ccc1O,22.5
21,Cc1ccc(/C=N/NC(=O)Cn2cnc3ccccc32)cc1,14.4
22,O=C(NCCc1ccc(Cl)cc1)/C(=C/c1cccnc1)NC(=O)c1ccccc1,-70.9

# Reference: paper PMC4336329 (PLoS ONE, 2015)
